# System: FER
# Conditions: concentration: 1 μM,replicates: in singlicate; n = 1
# 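Also: KINOMEscan kinase panel screen.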
row,SMILES,%Inh [%]
1,Cl.Cl.NC[C@H](Cc1ccc(C(F)(F)F)cc1)NC(=O)c1cc(Br)c(-c2ccnc3[nH]ccc23)s1 [GSK1487252],0
2,Nc1nc(Nc2ccccc2)cc(-c2ccc3c(N)n[nH]c3c2)n1 [GSK2225749],0
3,CC(C)Nc1cc(-c2ccc3c(N)n[nH]c3c2)nc(N)n1 [GSK2221681],1
4,CC(C)N1C(=O)Cc2cc(Nc3ncc(C(F)(F)F)c(NCc4cccc(S(C)(=O)=O)c4)n3)ccc21,2
5,Cl.Cl.NC[C@H](CC1CCCCC1)NC(=O)c1cc(Br)c(-c2ccnc3[nH]ccc23)s1 [GSK1581427],41
6,CN(C)CC(O)COc1ccc(Nc2nccc(-c3cnn4nc(N5CCOCC5)ccc34)n2)cc1 (stereo not drawn) [GW767488],11
7,CCN(CC)CCOc1ccc(Nc2ncc3cc(-c4c(Cl)cccc4Cl)c(=O)n(C)c3n2)cc1 [SB-601273],86
8,Cc1n[nH]c2ccc(-c3cc(OC[C@@H](N)Cc4ccccc4)cnc3-c3ccoc3)cc12.O=C(O)C(F)(F)F.O=C(O)C(F)(F)F [GSK507358],53
9,Cc1occc1-c1nc(N)c(OC[C@@H](N)Cc2c[nH]c3ccccc23)cc1-c1cc2c(C)n[nH]c2cn1 [GSK1660450],6
10,C[C@@H]1CCN(C(=O)CC#N)C[C@@H]1N(C)c1ncnc2[nH]ccc12,15
11,Cl.Oc1cc(-c2nc(-c3ccccc3)[nH]c2-c2ccncc2)ccc1Cl [SB-386023],2
12,O=C(NCCCN1CCOC1=O)c1cnc(NCc2cc(Cl)ccc2Cl)nc1NC1CCCC1,7
13,Cc1cc(C(=O)Nc2ccc(Oc3ccc4nc(NC(=O)C5CC5)cn4n3)cc2)nn1-c1ccccc1,14
14,Cl.Cl.Nc1nc(-c2ccc3c(N)n[nH]c3c2)cc(N2CCCC(NC(=O)c3ccccc3)C2)n1 (stereo not drawn) [GSK2286775],0
15,CCN(CC)CCCCNc1ncc2cc(-c3c(Cl)cccc3Cl)c(NC(=O)NC(C)(C)C)nc2n1,10
16,Cc1ccc2c(-c3ccncc3)c(-c3ccc(F)cc3)nn2c1.Cl [GW461484],0
17,COc1ccc(C[C@@H](CN)NC(=O)c2cc(Br)c(-c3ccnc4[nH]ccc34)s2)cc1.Cl.Cl [GSK1389063],10
18,O=C(NCCNc1ccnc(NCc2ccc(F)cc2)n1)c1cc2ccccc2s1 [GSK1379944],23
19,CN(C)CCOc1ccc(-c2cc(-c3c[nH]nc3-c3ccccn3)ccn2)cc1 [GW835314],19
20,CNC(=O)c1ccccc1Sc1ccc2c(/C=C/c3ccccn3)n[nH]c2c1,0
21,NC(=O)c1cc(-c2ccccc2)cc2c(C3CCNCC3)c[nH]c12 [GSK301362],20
22,CCn1c(-c2nonc2N)nc2c(C#CC(C)(C)O)nc(OCCN)cc21.Cl.Cl [GSK902056],15
23,C[C@H]1Oc2cc(cnc2N)-c2c(nn(C)c2C#N)CN(C)C(=O)c2ccc(F)cc21,98.8
24,C[C@@H](Oc1cc(-c2cnn(C3CCNCC3)c2)cnc1N)c1c(Cl)ccc(F)c1Cl,65
25,C=CC(=O)Nc1cc2c(Nc3ccc(F)c(Cl)c3)ncnc2cc1OCCCN1CCOCC1 [GW781483],9
26,Cc1ccc(-n2nc(C(C)(C)C)cc2NC(=O)Nc2ccc(OCCN3CCOCC3)c3ccccc23)cc1 [GW839464],0
27,Cc1cc2cn[nH]c2cc1-c1cccc2c(N)c(C(N)=O)nnc12,76
